# Results reported in PubChem BioAssay (EPA / NIEHS).
# The source made the active and inactive calls. How the source made its calls: active means hit-call score of the fitted dose curve at least 0.9, where 1 is the maximum; inactive means score below 0.9.
# Target: Cytochrome P450 2C18 (Homo sapiens) (UniProt P33260)
# Experiment: NVS_ADME_hCYP2C18: NovaScreen (NVS) CYP450-related Enzyme Activity (ADME) Assay for human CYP2C18 (AID 2283103)
# Method: NVS_ADME_hCYP2C18 is a biochemical, single-readout assay that uses extracted gene-proteins in a cell-free assay. Measurements were taken 0.5 hour after chemical dosing in a 96-well plate.NVS_ADME_hCYP2C18 is one of one assay component(s) measured or calculated from the NVS_ADME_hCYP2C18 assay. It is designed to make measurements of enzyme activity, a form of enzyme reporter, as detected with fluorescence intensity signals by Fluorescence technology.Data from the assay component NVS_ADME_hCYP2C18 was analyzed into 1 assay endpoint. This assay endpoint, NVS_ADME_hCYP2C18, was analyzed in the positive analysis fitting direction relative to Acetonitrile as the negative control and baseline of activity. Using a type of enzyme reporter, loss-of-signal activity can be used to understand changes in the enzymatic activity as they relate to the gene CYP2C18. Furthermore, this assay endpoint can be referred to as a primary readout, because this assay has produced multiple assay endpoints where this one serves a enzymatic activity function. To generalize the intended target to other relatable targets, this assay endpoint is annotated to the cyp intended target family, where the subfamily is xenobiotic metabolism.
# Binding assays used specific radioligands (tritiated, iodinated) with non-radioactive competitive displacement ligands in agonist or antagonist protocols (as indicated) and various reference compounds and inhibitors to titrate specific binding to receptors and transporters. Most enzyme assays (CYPs, kinases, phosphatases, proteases, HDACs) used recombinant protein and specific substrates (fluorescence mostly, some colorimetric and radioactive) and inhibitors, followed by a biochemical separation of substrate and product. All assays for the biochemical HTS were initially run in duplicate at a single concentration (10 uM for CYP450 assays and 25 uM for all others). Assay-chemical combinations meeting a pre-defined threshold (e.g., 30% inhibition and other criteria defined below) were then run in singleton concentration-response format with maximum concentration of 20 uM for CYPs and 50 uM for all others. Each assay was run with positive and negative controls, and concurrent controls on every plate. The follow-up (secondary) screen tested active chemical-pairs in concentration series, as well as a few additional assays not tested in the primary screen, some selected negative inactives, and several cases re-run in the concentration series for confirmatory purposes.
# Cytochrome P450 2C18 (Homo sapiens), sequence (P33260 whole entry, looked up): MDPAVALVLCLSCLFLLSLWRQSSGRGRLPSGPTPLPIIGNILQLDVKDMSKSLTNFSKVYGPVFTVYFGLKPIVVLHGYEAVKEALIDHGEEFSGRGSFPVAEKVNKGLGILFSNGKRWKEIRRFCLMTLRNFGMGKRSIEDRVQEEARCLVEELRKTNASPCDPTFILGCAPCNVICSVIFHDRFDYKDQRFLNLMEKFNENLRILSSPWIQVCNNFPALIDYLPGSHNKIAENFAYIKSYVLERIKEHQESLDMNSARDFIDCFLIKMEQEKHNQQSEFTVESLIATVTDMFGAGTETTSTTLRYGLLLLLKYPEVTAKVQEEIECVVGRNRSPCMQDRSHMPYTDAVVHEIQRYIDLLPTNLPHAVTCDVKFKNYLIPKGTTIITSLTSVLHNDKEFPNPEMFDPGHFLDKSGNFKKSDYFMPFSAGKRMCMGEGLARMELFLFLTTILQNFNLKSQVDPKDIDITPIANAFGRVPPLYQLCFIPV
SMILES,AC50,outcome
CN1CSC(=S)N(C)C1,4.32 µM (active),–
O=S(=O)(O)C(F)(F)C(F)(F)C(F)(F)C(F)(F)C(F)(F)C(F)(F)C(F)(F)C(F)(F)F,0.875 µM (active),–
COc1nn(CSP(=S)(OC)OC)c(=O)s1,3.67 µM (active),–
CC(C)(C)C(O)/C(=C\c1ccc(Cl)cc1Cl)n1cncn1 (configuration not stated),0.0386 µM (active),–
CCCN(CCOc1c(Cl)cc(Cl)cc1Cl)C(=O)n1ccnc1,0.588 µM (active),–
CCOC1Oc2ccc(OS(C)(=O)=O)cc2C1(C)C (configuration not stated),5.65 µM (active),–
CC(C)(C)C(O)C(Oc1ccc(Cl)cc1)n1cncn1 (configuration not stated),7.93 µM (active),–
Oc1ccc(Cl)cc1Cc1ccccc1,6.87 µM (active),–
CC(C)N(C(=O)COc1nnc(C(F)(F)F)s1)c1ccc(F)cc1,5.82 µM (active),–
CC[C@H](C)[C@H]1O[C@]2(C=C[C@@H]1C)C[C@@H]1C[C@@H](C/C=C(\C)[C@@H](O[C@H]3C[C@H](OC)[C@@H](O[C@H]4C[C@H](OC)[C@@H](O)[C@H](C)O4)[C@H](C)O3)[C@@H](C)/C=C/C=C3\CO[C@@H]4[C@H](O)C(C)=C[C@@H](C(=O)O1)[C@]34O)O2 (tested in a mixture with another compound),5.02 µM (active),–
O=C(O)C(F)(F)C(F)(F)C(F)(F)C(F)(F)C(F)(F)C(F)(F)C(F)(F)F,–,inactive
COP(=S)(OC)Oc1ccc([N+](=O)[O-])cc1,2.7 µM (active),–
